The residual activity is the signal under treatment as a percentage of the control signal.

Assay [1] has as its target T1, Ephrin type-B receptor 1 (Homo sapiens) (UniProt P54762).
T1 sequence (whole entry): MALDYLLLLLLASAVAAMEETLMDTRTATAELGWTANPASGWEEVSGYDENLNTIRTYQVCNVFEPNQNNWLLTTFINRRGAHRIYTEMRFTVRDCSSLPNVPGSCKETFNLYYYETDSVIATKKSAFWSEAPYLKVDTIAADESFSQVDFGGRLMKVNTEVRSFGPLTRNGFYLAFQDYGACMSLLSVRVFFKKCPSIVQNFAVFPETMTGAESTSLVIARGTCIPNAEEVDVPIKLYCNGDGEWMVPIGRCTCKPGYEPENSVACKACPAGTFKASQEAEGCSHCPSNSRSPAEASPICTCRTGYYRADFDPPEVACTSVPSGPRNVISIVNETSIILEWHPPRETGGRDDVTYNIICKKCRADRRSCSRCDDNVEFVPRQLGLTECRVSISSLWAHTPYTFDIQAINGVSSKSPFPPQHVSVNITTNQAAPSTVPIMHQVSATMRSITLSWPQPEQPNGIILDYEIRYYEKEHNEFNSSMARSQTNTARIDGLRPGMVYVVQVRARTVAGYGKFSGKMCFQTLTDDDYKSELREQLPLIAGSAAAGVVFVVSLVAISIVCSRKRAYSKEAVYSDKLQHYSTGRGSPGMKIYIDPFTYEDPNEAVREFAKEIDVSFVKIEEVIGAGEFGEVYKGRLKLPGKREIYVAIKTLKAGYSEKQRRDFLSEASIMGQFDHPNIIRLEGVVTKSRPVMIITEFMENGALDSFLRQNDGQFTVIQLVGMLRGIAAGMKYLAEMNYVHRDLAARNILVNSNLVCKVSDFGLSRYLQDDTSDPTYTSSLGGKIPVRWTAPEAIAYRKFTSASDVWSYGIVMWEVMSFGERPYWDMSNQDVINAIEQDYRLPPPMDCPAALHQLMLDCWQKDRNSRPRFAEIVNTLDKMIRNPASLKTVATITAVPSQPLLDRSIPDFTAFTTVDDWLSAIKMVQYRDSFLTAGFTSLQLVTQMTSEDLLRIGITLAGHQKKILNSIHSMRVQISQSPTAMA
Conditions: at 10 µM; call rule not given here.

The target of assay [2] is T2, Ephrin type-B receptor 2 (Homo sapiens) (UniProt P29323).
T2 sequence (whole entry): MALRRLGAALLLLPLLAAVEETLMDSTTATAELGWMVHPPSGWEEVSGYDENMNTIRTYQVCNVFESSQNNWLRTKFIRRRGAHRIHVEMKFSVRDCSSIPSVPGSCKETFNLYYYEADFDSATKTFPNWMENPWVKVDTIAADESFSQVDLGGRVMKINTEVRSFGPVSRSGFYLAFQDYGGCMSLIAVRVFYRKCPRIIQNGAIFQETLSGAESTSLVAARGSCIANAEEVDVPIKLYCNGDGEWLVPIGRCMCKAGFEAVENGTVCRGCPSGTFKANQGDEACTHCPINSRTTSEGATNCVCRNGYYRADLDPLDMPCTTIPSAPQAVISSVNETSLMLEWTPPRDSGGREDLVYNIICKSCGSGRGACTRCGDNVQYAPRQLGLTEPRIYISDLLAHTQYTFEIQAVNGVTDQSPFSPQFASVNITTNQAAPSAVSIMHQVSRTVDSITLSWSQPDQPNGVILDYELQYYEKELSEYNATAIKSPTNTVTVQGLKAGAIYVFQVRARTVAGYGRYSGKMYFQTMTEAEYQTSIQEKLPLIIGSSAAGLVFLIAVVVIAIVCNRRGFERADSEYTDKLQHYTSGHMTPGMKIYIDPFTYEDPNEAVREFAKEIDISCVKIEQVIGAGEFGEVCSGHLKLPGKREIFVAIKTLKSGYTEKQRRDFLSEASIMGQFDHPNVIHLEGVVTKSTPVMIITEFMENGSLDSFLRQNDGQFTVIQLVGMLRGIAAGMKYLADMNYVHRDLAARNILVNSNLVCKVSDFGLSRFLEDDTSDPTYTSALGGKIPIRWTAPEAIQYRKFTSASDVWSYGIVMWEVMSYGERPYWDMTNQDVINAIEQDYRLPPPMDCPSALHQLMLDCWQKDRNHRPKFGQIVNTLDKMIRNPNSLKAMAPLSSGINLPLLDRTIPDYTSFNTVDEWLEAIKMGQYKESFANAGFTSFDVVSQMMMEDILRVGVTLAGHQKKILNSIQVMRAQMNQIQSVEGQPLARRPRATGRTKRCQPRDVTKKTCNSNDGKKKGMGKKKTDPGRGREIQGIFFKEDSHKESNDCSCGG
Conditions: at 1 µM.

Assay [3] concerns the target T2, Ephrin type-B receptor 2 (Homo sapiens). Conditions: at 10 µM.
Assay [4] deals with T3, Ephrin type-B receptor 3 (Homo sapiens) (UniProt P54753).
T3 sequence (whole entry): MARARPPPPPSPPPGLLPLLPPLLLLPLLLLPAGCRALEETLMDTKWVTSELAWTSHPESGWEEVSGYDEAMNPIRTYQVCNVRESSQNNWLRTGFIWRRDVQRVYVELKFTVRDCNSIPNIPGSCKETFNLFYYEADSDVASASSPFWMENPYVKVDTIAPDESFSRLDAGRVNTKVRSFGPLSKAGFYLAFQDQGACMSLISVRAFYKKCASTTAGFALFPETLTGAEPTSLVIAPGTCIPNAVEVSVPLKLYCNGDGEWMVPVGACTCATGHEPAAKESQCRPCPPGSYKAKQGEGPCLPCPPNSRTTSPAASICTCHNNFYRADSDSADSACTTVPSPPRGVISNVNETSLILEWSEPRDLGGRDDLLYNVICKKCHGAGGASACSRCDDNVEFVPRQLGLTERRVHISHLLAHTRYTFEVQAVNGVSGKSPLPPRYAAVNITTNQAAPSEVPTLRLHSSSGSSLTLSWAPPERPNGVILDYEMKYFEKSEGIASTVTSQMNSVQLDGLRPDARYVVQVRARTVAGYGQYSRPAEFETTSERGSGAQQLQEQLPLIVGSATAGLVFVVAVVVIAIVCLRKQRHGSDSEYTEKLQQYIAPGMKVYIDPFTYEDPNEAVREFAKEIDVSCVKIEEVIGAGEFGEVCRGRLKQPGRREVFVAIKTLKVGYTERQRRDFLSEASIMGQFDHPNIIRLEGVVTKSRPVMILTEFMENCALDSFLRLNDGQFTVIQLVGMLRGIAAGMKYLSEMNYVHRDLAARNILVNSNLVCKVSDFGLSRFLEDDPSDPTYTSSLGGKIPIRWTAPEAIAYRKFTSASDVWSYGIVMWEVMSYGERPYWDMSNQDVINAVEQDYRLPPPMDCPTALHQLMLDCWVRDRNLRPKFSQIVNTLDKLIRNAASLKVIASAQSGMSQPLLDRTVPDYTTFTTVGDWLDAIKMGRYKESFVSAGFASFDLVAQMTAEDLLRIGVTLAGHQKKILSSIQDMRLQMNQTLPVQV
Conditions: at 1 µM.

The target of assay [5] is T3, Ephrin type-B receptor 3 (Homo sapiens). Conditions: at 10 µM.
The target of assay [6] is T4, Ephrin type-B receptor 4 (Homo sapiens) (UniProt P54760).
T4 sequence (whole entry): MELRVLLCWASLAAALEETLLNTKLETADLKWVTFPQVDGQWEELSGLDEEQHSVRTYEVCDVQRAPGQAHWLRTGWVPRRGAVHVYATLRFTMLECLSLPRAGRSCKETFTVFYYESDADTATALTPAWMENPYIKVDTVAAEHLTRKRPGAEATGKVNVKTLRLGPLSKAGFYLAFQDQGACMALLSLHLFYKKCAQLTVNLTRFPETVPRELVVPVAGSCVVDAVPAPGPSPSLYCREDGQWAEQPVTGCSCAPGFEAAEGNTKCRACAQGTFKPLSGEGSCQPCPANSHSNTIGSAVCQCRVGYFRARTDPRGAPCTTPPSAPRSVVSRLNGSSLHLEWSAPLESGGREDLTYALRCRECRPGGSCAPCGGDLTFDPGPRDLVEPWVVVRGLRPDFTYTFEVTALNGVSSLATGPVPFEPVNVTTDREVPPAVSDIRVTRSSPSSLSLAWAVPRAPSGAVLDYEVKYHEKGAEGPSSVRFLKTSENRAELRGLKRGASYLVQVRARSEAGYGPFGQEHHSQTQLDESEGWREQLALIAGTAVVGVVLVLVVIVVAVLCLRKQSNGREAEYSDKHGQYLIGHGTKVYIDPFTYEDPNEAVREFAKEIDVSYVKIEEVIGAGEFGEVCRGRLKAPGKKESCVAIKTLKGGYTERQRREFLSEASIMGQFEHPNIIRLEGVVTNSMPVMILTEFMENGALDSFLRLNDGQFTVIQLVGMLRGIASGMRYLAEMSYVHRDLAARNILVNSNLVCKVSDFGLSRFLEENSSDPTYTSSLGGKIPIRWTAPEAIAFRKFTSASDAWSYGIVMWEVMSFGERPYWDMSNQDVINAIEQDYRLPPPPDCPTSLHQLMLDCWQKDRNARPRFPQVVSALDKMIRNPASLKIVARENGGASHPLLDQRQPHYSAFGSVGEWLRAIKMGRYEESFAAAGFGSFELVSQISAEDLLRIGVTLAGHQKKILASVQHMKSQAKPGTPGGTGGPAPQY
Conditions: at 1 µM.

Assay [7] addresses T4, Ephrin type-B receptor 4 (Homo sapiens). Conditions: at 10 µM.
Assay [8] addresses Receptor tyrosine-protein kinase erbB-4 (Homo sapiens) (UniProt Q15303). Conditions: at 1 µM.
Assay [9] shares this target. Conditions: at 10 µM.
In assay [10] the target is Focal adhesion kinase 1 (Homo sapiens) (UniProt Q05397). Conditions: at 1 µM.
Focal adhesion kinase 1 (Homo sapiens), sequence (Q05397 2-1052 limits assumed): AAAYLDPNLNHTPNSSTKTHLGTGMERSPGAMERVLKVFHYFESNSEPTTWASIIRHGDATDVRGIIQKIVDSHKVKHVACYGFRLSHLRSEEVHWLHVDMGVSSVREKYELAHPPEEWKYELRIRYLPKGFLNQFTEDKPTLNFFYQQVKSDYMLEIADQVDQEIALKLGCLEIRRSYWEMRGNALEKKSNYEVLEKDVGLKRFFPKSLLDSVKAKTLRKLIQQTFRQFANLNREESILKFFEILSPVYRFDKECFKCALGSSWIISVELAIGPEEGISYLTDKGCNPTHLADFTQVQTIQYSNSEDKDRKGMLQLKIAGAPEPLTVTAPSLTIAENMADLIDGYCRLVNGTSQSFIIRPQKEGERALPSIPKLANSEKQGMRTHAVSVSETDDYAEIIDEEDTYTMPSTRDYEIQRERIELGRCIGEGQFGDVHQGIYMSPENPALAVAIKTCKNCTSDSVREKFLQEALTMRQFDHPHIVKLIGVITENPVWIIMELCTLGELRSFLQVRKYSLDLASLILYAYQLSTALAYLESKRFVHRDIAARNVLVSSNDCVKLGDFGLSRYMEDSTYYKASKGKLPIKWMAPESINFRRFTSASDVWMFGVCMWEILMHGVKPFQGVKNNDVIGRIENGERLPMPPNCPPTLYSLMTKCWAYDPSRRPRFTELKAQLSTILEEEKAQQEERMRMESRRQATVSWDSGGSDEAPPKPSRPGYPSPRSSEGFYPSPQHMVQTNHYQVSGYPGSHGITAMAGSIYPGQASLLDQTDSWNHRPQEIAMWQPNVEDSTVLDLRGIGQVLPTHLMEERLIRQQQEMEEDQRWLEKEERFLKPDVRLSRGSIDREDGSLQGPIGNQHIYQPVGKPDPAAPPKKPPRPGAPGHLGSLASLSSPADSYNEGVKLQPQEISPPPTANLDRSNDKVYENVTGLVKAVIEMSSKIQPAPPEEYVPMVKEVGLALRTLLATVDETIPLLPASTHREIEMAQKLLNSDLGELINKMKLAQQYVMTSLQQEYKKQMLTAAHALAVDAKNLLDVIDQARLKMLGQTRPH

Receptor tyrosine-protein kinase erbB-4 (Homo sapiens), sequence (Q15303 whole entry): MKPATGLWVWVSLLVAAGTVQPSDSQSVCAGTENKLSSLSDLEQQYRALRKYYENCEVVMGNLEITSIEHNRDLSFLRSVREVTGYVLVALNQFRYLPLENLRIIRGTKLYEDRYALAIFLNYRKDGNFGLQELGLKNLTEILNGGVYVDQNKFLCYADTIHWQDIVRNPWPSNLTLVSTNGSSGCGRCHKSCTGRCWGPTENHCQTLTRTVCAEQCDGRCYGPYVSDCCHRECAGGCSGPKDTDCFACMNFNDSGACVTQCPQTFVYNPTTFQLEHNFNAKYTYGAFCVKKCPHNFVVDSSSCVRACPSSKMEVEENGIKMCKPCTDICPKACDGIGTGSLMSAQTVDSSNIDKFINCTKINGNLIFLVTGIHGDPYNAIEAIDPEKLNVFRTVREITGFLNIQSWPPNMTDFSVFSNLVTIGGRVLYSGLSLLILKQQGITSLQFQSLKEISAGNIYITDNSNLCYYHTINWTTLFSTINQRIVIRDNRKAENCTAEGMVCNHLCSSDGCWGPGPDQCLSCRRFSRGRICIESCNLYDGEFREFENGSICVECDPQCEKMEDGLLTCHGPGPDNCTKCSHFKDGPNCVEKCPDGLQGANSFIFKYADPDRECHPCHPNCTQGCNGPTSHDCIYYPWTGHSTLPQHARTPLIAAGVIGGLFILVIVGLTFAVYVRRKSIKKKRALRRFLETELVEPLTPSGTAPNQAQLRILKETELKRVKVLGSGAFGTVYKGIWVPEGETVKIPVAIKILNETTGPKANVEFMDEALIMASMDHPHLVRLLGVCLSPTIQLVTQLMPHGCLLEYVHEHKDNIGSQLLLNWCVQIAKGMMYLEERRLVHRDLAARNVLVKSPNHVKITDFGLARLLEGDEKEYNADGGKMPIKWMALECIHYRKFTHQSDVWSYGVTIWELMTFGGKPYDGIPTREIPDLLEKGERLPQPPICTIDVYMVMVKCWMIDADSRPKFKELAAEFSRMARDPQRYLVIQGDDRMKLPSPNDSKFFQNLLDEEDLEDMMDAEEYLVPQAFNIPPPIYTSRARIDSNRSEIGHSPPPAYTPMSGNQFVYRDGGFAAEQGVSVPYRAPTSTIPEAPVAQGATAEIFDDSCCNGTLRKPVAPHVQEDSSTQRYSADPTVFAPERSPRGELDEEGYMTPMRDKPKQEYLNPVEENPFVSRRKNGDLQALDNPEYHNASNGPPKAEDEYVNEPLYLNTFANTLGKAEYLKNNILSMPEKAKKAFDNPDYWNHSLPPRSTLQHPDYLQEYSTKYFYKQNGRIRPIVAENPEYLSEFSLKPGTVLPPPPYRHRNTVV

`COc1ccc(CNc2nc(N(CCO)CCO)nc3c2ncn3C(C)C)cc1`: the residual activity in assay [1] was 77%; in assay [2], 113%; in assay [3], 106%; in [4], 113% (inactive); in assay [5] it was 107%; in [6] it was 87%. The residual activity in assay [7] was found to be 77%; in assay [8] it was 91%; in assay [9] it was 101%; in assay [10] it was 91%.

The record behind these values is ChEMBL document CHEMBL2218924, “A broad activity screen in support of a chemogenomic map for kinase signalling research and drug discovery” (Biochem J, 2013).
